This excerpt belongs to a sample that is enriched for hits.
Methyltransferases: Primary Screen for Target Class Profiling of Small Molecule Inhibitors of Methyltransferases | purified enzyme, MTase-Glo SAH luminescence; hits give low values | calls only at 40 µM | 25,000 tested, 3.9% active; call rule not given here
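Each enzyme was assayed with SAM and its substrate. SAH formation detected by MTase-Glo luminescence; single-point 40 uM screen[…].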
The depositor's hits bear a star; i = inactive; + = active, no number. On the % scale 0 is the no-effect control and ±100 the full control effect.

SMILES	Methyltransferases
CCOC(=O)c1cc2n(n1)CC(C)(C(=O)NCCC(C)C)N(c1ccc(Cl)cc1C)C2=O (stereo not drawn)	i
CN1C(=O)c2cc(C(=O)N3CCN(c4ccccc4)CC3)nn2CC1(C)C(=O)NC1CCCC1 (stereo not drawn)	i
CC1(C)CCC(C)(C)c2cc([C@@H](O)C(=O)Nc3ccc(C(=O)O)cc3F)ccc21	i
COC(=O)c1ncn2c1C(=O)N(Cc1ccc3c(c1)OCO3)C(C)(C(=O)NC1CCCCC1)C2 (stereo not drawn)	i
Cc1cc(N(C)C)ccc1-c1nc2ccc(-c3nc4ccc(N5CCN(C)CC5)cc4[nH]3)cc2[nH]1	+
COC(C)(C)CCn1nc(Nc2c(C)cccc2C)c2cnc(Nc3ccc(OCCN4CCCC4)c(F)c3)nc21	+
COc1cccc(N2C(=O)c3cc(-c4ccccc4)nn3CC2(C)C(=O)NCc2ccccc2)c1 (stereo not drawn)	i
CC[N+]1(C/C2=C/CCCCCC2)CCC(NC(=O)C2c3cc(Cl)ccc3Oc3ccc(Cl)cc32)CC1 (stereo not drawn)	+
COc1cc(NC(=O)c2ccccn2)ccc1Cl	i
C=C[C@H]1[C@H](O[C@@H]2O[C@H](CO)[C@@H](O)[C@H](OC(=O)/C=C/c3ccc(O)c(OC)c3)[C@H]2O)OC=C2C(=O)OCC[C@]21O	+
Nc1[nH]nc2nnc(-c3c(-c4ccccc4)nn4ccccc34)cc12	+
COc1ccc(-c2n[nH]n3c2nc(=O)c2ccc(C(=O)NCCc4ccccc4)cc23)cc1	i
COc1ccc(Br)cc1CNC(=O)c1ccc(N2C(=O)Cn3c(cc4sccc43)C2=O)cc1	i
C[C@H](Cc1ccc(O)c(O)c1)[C@@H](C)Cc1ccc(O)c(O)c1	+
CC(C)CCNC(=O)CCc1nnc2n(Cc3ccccc3Cl)c(=O)c3ccccc3n12	i
CC(C)OCCCNC(=O)c1ccc2c(=O)nc3c(-c4cccc(F)c4)n[nH]n3c2c1	i
CN1CCN(CCCNC(=O)CCc2nnc3n(Cc4ccccc4Cl)c(=O)c4ccccc4n23)CC1	i
Cc1cccc(CNC(=O)C2(C)Cn3cnc(C(=O)NCc4ccccn4)c3C(=O)N2C2CC2)c1 (stereo not drawn)	i
COc1cc2c(CCNC(C)=O)c[nH]c2cc1O	+
O=C(/C=C/c1ccc(O)cc1)OC[C@]12O[C@H]1[C@@H](O)[C@@H]1C=CO[C@@H](O[C@@H]3O[C@H](CO)[C@@H](O)[C@H](O)[C@H]3O)[C@@H]12	i
COc1ccc(CN2C(=O)c3cc4ccccc4n3CC2(C)C(=O)NCc2ccccc2)cc1 (stereo not drawn)	i
CCN1CCN(c2nc3c(S(=O)(=O)c4ccc(C)c(C)c4)nnn3c3ccc(Cl)cc23)CC1	i
Nc1ncnc2c1c(-c1cccc(OCc3ccccc3)c1)cn2C1CC(CN2CCCC2)C1 (stereo not drawn)	+
O=C1NC2(CCN(Cc3ccccc3)C2)COc2ccccc21 (stereo not drawn)	i
Cc1cc2[nH]c(=O)[nH]c2cc1S(=O)(=O)N1CCOCC1	i
SMILES	Methyltransferases
O=C(O)CCc1cc2ccoc2cc1O[C@@H]1O[C@H](CO)[C@@H](O)[C@H](O)[C@H]1O	i
CC1CCN(CCCNC(=O)CCc2nnc3n(Cc4ccccc4Cl)c(=O)c4ccccc4n23)CC1	+
CC1(C(=O)NC2CCCCC2)Cn2c(ccc2-c2ccco2)C(=O)N1Cc1ccccc1 (stereo not drawn)	i
COc1cccc(N2C(=O)NC(=NC3CCCC3)C23CCN(Cc2ccccc2)C3)c1 (stereo not drawn)	i
CCN1CCN(Cc2ccc(Nc3ncc(F)c(-c4cc(F)c5nc(C)n(C(C)C)c5c4)n3)nc2)CC1	+
O=C(CC1CCOCC1)N1CCN(c2ncccn2)CC1	i
COC(=O)c1cc2n(n1)CC(C)(C(=O)NC1CCCCC1)N(CCc1ccc(SC)cc1)C2=O (stereo not drawn)	i
COc1cccc(CN2C(=O)c3nc4ccccc4n3CC2(C)C(=O)NC2CCCCC2)c1 (stereo not drawn)	i
CC1CCCC(NC(=O)C2(C)Cn3c(ccc3-c3ccco3)C(=O)N2Cc2ccccn2)C1C (stereo not drawn)	i
COC(=O)c1cc2n(n1)CC(C)(C(=O)NC1CCCCC1)N(c1ccccc1C)C2=O (stereo not drawn)	i
COc1cccc(-c2cc(NCc3ccc4c(c3)OCO4)nc(N)n2)c1	+
CCCCNC(=O)Cn1ccc2cc(S(=O)(=O)N3CCC(C)CC3)ccc21	i
C=CC(=O)N1CCN(C(=O)c2cc(-c3cc(Cl)ccc3Cl)c(Cl)cc2OC)CC1	+
COc1ccc(CN2CCc3nc(C(=O)NCCOc4ccccc4)oc3CC2)cn1	i
Cc1ccc(CNC(=O)c2ccc3c(=O)[nH]c4c(C(=O)NCC5CCCO5)sc(=S)n4c3c2)cc1 (stereo not drawn)	i
CC(C)Cn1c(=O)c2ccc(C(=O)NC3CCCCC3)cc2n2c(=O)n(Cc3ccc(F)cc3)nc12	i
CNc1nccc(-c2cccnc2Oc2cc(C(=O)Nc3cccc(C(F)(F)F)c3)ccc2C)n1	i
Cc1noc(C)c1-c1cc(-c2ccncc2)cn2cncc12	i
CNC(=O)c1c(F)cccc1Nc1nc(Nc2cc3c(cc2OC)CCN3C(=O)CN(C)C)nc2[nH]ccc12	i
Cc1ccccc1CN1C(=O)c2ccc(-c3ccco3)n2CC1(C)C(=O)NC1CCCCCC1 (stereo not drawn)	i
CCOC(=O)c1cc2n(n1)CC(C)(C(=O)NCc1ccccc1)N(Cc1cccc(OC)c1OC)C2=O (stereo not drawn)	i
COc1cccc(CN2C(=O)c3ccc(-c4ccco4)n3CC2(C)C(=O)NC2CCCCCCC2)c1 (stereo not drawn)	i
Cc1cccc(N2C(=O)c3cc(-c4cccs4)nn3CC2(C)C(=O)NC2CCCCC2)c1C (stereo not drawn)	i
C[C@@H]1O[C@@H](O[C@H]2[C@H](O)[C@@H](O)[C@H](OC[C@H]3O[C@@H](OC(=O)[C@]45CCC(C)(C)C[C@H]4C4=CCC6[C@@]7(C)C[C@H](O)[C@H](O[C@@H]8O[C@H](CO)[C@@H](O)[C@H](O)[C@H]8O)[C@@](C)(C(=O)O)C7CC[C@@]6(C)[C@]4(C)CC5)[C@H](O[C@@H]4O[C@H](CO)[C@@H](O)[C@H](O)[C@H]4O)[C@@H](O)[C@@H]3O)O[C@@H]2CO)[C@H](O)[C@H](O)[C@H]1O (stereo partly drawn)	i
COc1cccc(CNC(=O)c2cc3n(n2)CC(C)(C(=O)NCCC(C)C)N(C)C3=O)c1OC (stereo not drawn)	i
SMILES	Methyltransferases
CCN1C(=O)c2c(C(=O)NCc3cc(Br)ccc3OC)ncn2CC1(C)C(=O)NC1CCCC1 (stereo not drawn)	i
Clc1ccc(-c2nnn3c2nc(NCC2CCCO2)c2ccccc23)cc1 (stereo not drawn)	i
Cc1ccc(CCNC(=O)CCc2nnc3n(Cc4ccccc4)c(=O)c4ccccc4n23)cc1	i
CC1CCC(NC(=O)C2(C)Cn3c(nc4ccccc43)C(=O)N2CCc2ccc(Cl)cc2)CC1 (stereo not drawn)	i
C=C(C(=O)O)C1CC2=C(C)C(=O)CC2C(C)CC1O (stereo not drawn)	i
COCCCN1C(=O)c2ccc(-c3ccco3)n2CC1(C)C(=O)NC1CCCCCCC1 (stereo not drawn)	i
Cc1ccc(CN2C(=O)c3cc(-c4ccccc4)nn3CC2(C)C(=O)NCc2ccccc2)cc1 (stereo not drawn)	i
O=C(NCc1ccc(F)cc1)c1ccc2c(=O)nc3c(-c4ccccc4)n[nH]n3c2c1	i
COc1cccc(N2C(=O)CSc3c(c4ccccc4n3C)C2C(=O)NCCCOC(C)C)c1 (stereo not drawn)	i
